The values below come from PubChem BioAssay (NCI).

Each structure is given as a SMILES string. Where “and” joins values, the source holds several entries; their conditions need not be identical. Equal entries are not always repeated. Compounds without any hit were thinned out: in the full panel of roughly 83,000, 20% have a hit.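 Single-dose data. Exposure time 48 hours. Values below 10 considered active.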 Unmarked numbers belong to inactive results. Calls of active or inactive are those of the source.

Test systems include HCT-15 colon; HT29 colon; SNB-19 CNS; U251 CNS; PC-3 prostate; SK-MEL-5 melanoma; UACC-62 melanoma; LOX IMVI melanoma; SK-MEL-2 melanoma; EKVX NSCLC; SN12C renal; UO-31 renal; ACHN renal; CAKI-1 renal; A498 renal; HL-60(TB) leukemia; CCRF-CEM leukemia; MOLT-4 leukemia; SK-MEL-28 melanoma.
Common to all, as to experiment: NCI-60 one-dose screen, 48 h (100 = growth as untreated, 0 = no growth, -100 = all killed)
A further experiment relates to SNB-75 CNS. As to conditions: 10 µM unless noted.

As for `CC[C@](O)(C(=O)O)c1cc2n(c(=O)c1CO)Cc1cc3ccccc3nc1-2`, the growth was -5.77% (active) in the experiment on HCT-15 colon (10 µM unless noted); -31.3% (active) with HT29 colon (10 µM unless noted); -33.5% (active) in the experiment with SNB-75 CNS; 1.96% (active) with SNB-19 CNS (10 µM unless noted); 1.58% (active) with U251 CNS (10 µM unless noted); -8.14% (active) in the experiment with PC-3 prostate (10 µM unless noted). Moreover, the growth in the experiment on SK-MEL-5 melanoma (10 µM unless noted) is -94.2% (active); in the experiment on UACC-62 melanoma (10 µM), -68.6% (active); in the experiment on LOX IMVI melanoma (10 µM unless noted), -40.9% (active); in the experiment on SK-MEL-2 melanoma (10 µM unless noted), -20.9% (active); with EKVX NSCLC (10 µM unless noted), 10.2%; with SN12C renal (10 µM unless noted), 17%. For the same compound, the growth with UO-31 renal (10 µM unless noted) was -61% (active); in the experiment with ACHN renal (10 µM unless noted), -57.1% (active); in the experiment on CAKI-1 renal (10 µM unless noted), -28.8% (active); in the experiment with A498 renal (10 µM unless noted), -76.5% (active); in the experiment with HL-60(TB) leukemia (10 µM unless noted), -44.6% (active); in the experiment with CCRF-CEM leukemia (10 µM unless noted) it was -24.5% (active). In the experiment with MOLT-4 leukemia (10 µM unless noted), the growth is -38.3% (active).
`CC[C@@]1(O)C[C@H](OC2CC(N(C)C)C(OC3CC(O)C(OC4CCC(=O)C(C)O4)C(C)O3)C(C)O2)c2c(cc3c(c2O)C(=O)c2c(O)ccc(O)c2C3=O)[C@H]1C(=O)OC` (stereo not given in full): the growth is -70.6% (active) in the experiment on HCT-15 colon (10 µM unless noted); -47.4% (active) in the experiment on HT29 colon (10 µM unless noted); -37.1% (active) in the experiment with SNB-75 CNS; 25.7% with SNB-19 CNS (10 µM unless noted); -38.3% (active) in the experiment with U251 CNS (10 µM unless noted); -24.5% (active) in the experiment with PC-3 prostate (10 µM unless noted). The growth in the experiment on SK-MEL-5 melanoma (10 µM unless noted) is -24.9% (active); with UACC-62 melanoma (10 µM), -72.9% (active); with LOX IMVI melanoma (10 µM unless noted), -68.8% (active); with SK-MEL-2 melanoma (10 µM unless noted), -40.2% (active); in the experiment with EKVX NSCLC (10 µM unless noted) it was 17.6%; in the experiment on SN12C renal (10 µM unless noted), 24.3%. For the same compound, the growth in the experiment on UO-31 renal (10 µM unless noted) was -57.2% (active); in the experiment on ACHN renal (10 µM unless noted), -86.9% (active); in the experiment on CAKI-1 renal (10 µM unless noted), -53.5% (active); with A498 renal (10 µM unless noted) it was -78.6% (active); in the experiment with HL-60(TB) leukemia (10 µM unless noted), -9.74% (active); with CCRF-CEM leukemia (10 µM unless noted), 4.1% (active). Moreover, the growth in the experiment with MOLT-4 leukemia (10 µM unless noted) is 7.32% (active).
For `CC[C@@]1(O)C[C@H](OC2CC(N(C)C)C(O)C(C)O2)c2c(O)c3c(c(O)c2[C@H]1OC1CC(N(C)C)C(O)C(C)O1)C(=O)c1cccc(O)c1C3=O` (stereo not given in full), the growth was -49.7% (active) in the experiment on HCT-15 colon (10 µM unless noted); -39% (active) with HT29 colon (10 µM unless noted); -94.6% (active) in the experiment with SNB-75 CNS; 5.62% (active) with SNB-19 CNS (10 µM unless noted); -21.9% (active) with U251 CNS (10 µM unless noted); -61.8% (active) with PC-3 prostate (10 µM unless noted). For the same compound, the growth in the experiment on SK-MEL-5 melanoma (10 µM unless noted) was -89% (active); with UACC-62 melanoma (10 µM) it was -63.2% (active); in the experiment on LOX IMVI melanoma (10 µM unless noted), -36.2% (active); in the experiment on SK-MEL-2 melanoma (10 µM unless noted) it was -54.5% (active); in the experiment on EKVX NSCLC (10 µM unless noted) it was 4.27% (active); in the experiment with SN12C renal (10 µM unless noted), 11.4%. Further, the growth with UO-31 renal (10 µM unless noted) is -33.9% (active); in the experiment with ACHN renal (10 µM unless noted), -31% (active); with CAKI-1 renal (10 µM unless noted), -9.18% (active); in the experiment with A498 renal (10 µM unless noted), -68% (active); in the experiment with HL-60(TB) leukemia (10 µM unless noted), -34.3% (active); with CCRF-CEM leukemia (10 µM unless noted) it was -37.7% (active). Besides, the growth in the experiment on MOLT-4 leukemia (10 µM unless noted) was -10.5% (active).
As for `S=C(SSC(=S)N1CCCCC1)N1CCCCC1`, the growth was 90.1% in the experiment on HCT-15 colon (10 µM); 5.6% (active) in the experiment with HCT-15 colon (100 µM); 104% in the experiment on HT29 colon (10 µM); -61.4% (active) in the experiment on HT29 colon (100 µM); 50.5% [100 µM] with SNB-75 CNS; 92.8% with SNB-19 CNS (10 µM). In addition, the growth in the experiment with SNB-19 CNS (100 µM) was 56.5%; in the experiment with U251 CNS (10 µM), 88%; with U251 CNS (100 µM) it was -43.7% (active); in the experiment on PC-3 prostate (10 µM), 83.6%; with PC-3 prostate (100 µM) it was 18%; in the experiment with SK-MEL-5 melanoma (10 µM) it was 93.9%. Also, the growth in the experiment with SK-MEL-5 melanoma (100 µM) is -18% (active); with UACC-62 melanoma (10 µM), 96.7%; with UACC-62 melanoma (100 µM), 2.29% (active); in the experiment on LOX IMVI melanoma (10 µM) it was 87.1%; in the experiment with LOX IMVI melanoma (100 µM) it was -45.9% (active); in the experiment with SK-MEL-28 melanoma (10 µM), 105%. Also, the growth with SK-MEL-28 melanoma (100 µM) was -41.6% (active); with SK-MEL-2 melanoma (10 µM) it was 102%; in the experiment with SK-MEL-2 melanoma (100 µM) it was 2.78% (active); in the experiment on EKVX NSCLC (10 µM), 104%; with EKVX NSCLC (100 µM), -23.3% (active); in the experiment with SN12C renal (10 µM), 96.1%. In addition, the growth in the experiment with SN12C renal (100 µM) was -42.3% (active); with UO-31 renal (10 µM), 102%; in the experiment with UO-31 renal (100 µM) it was -12.3% (active); in the experiment on ACHN renal (10 µM) it was 106%; with ACHN renal (100 µM), -51% (active); in the experiment on CAKI-1 renal (10 µM), 95.6%. Besides, the growth in the experiment with CAKI-1 renal (100 µM) was -77.7% (active); in the experiment with A498 renal (10 µM), 105%; with A498 renal (100 µM), 72.4%; in the experiment with HL-60(TB) leukemia (10 µM) it was 86.4%; in the experiment with HL-60(TB) leukemia (100 µM) it was 14.7%; with CCRF-CEM leukemia (10 µM) it was 91.1%. Besides, the growth in the experiment on CCRF-CEM leukemia (100 µM) was -38.1% (active); with MOLT-4 leukemia (10 µM), 85%; with MOLT-4 leukemia (100 µM) it was 0.424% (active).
For `O=C1c2ccccc2C(=O)C(Cl)C1Cl` (stereo not given), the growth is -86.6% (active) in the experiment with HCT-15 colon (10 µM unless noted); 96.8% in the experiment with HT29 colon (10 µM unless noted); 54% in the experiment with SNB-75 CNS; 69.5% in the experiment with SNB-19 CNS (10 µM unless noted); 83% in the experiment on U251 CNS (10 µM unless noted); 71.8% in the experiment on PC-3 prostate (10 µM unless noted). Moreover, the growth is 86.3% in the experiment on SK-MEL-5 melanoma (10 µM unless noted); 70.9% in the experiment with UACC-62 melanoma (10 µM); 87.9% in the experiment with SK-MEL-28 melanoma (10 µM); 111% in the experiment on SK-MEL-2 melanoma (10 µM unless noted); -79.6% (active) in the experiment on EKVX NSCLC (10 µM unless noted); 71.4% in the experiment with SN12C renal (10 µM unless noted). The growth with UO-31 renal (10 µM unless noted) is -98.5% (active); in the experiment on ACHN renal (10 µM unless noted), -100% (active); with CAKI-1 renal (10 µM unless noted), 64.5%; with A498 renal (10 µM unless noted), 133%; in the experiment with HL-60(TB) leukemia (10 µM unless noted) it was -24.2% (active); with CCRF-CEM leukemia (10 µM unless noted), -20.8% (active). Also, the growth with MOLT-4 leukemia (10 µM unless noted) was -8.44% (active).
As for `Oc1cccc2cccnc12`, the growth in the experiment on HCT-15 colon (10 µM unless noted) was 64.3% and 110% and 97.1%; in the experiment on HT29 colon (10 µM unless noted) it was 51.8% and 106%; in the experiment with SNB-75 CNS it was 101% and 106% and 89.6%; with SNB-19 CNS (10 µM unless noted) it was 95.1% and 108% and 102%; with U251 CNS (10 µM unless noted), 72.3% and 99.1% and 106%; with PC-3 prostate (10 µM unless noted) it was 86.9% and 97.3% and 92.3%. Further, the growth was 97.2% and 99.9% and 110% in the experiment on SK-MEL-5 melanoma (10 µM unless noted); 97.2% and 94.1% with UACC-62 melanoma (10 µM); 71.9% and 99.1% and 107% in the experiment with LOX IMVI melanoma (10 µM unless noted); 97.2% and 107% and 106% in the experiment with SK-MEL-28 melanoma (10 µM); 99% and 102% and 101% in the experiment on SK-MEL-2 melanoma (10 µM unless noted); 93% and 110% and 103% in the experiment with EKVX NSCLC (10 µM unless noted). The growth is 89.6% and 103% and 99.6% in the experiment with SN12C renal (10 µM unless noted); 74.2% and 94.4% and 80.2% in the experiment with UO-31 renal (10 µM unless noted); 83.5% and 117% and 96% in the experiment on ACHN renal (10 µM unless noted); 103% and 100% and 107% in the experiment on CAKI-1 renal (10 µM unless noted); 137% and 99.4% and 83.7% in the experiment with A498 renal (10 µM unless noted); 98.8% and 114% and 78.2% in the experiment with HL-60(TB) leukemia (10 µM unless noted). For the same compound, the growth is 48.8% and 99.2% and 96% in the experiment with CCRF-CEM leukemia (10 µM unless noted); 60.2% and 110% and 97.8% in the experiment with MOLT-4 leukemia (10 µM unless noted).
